# Screening data (PubChem BioAssay)
# Hits are enriched below; roughly 3.4% of the tested compounds scored in any of these assays.
# PLCb3 inh = inhibitors of human phospholipase C beta3; 370,000 tested, 0.18% active; Purified PLC-beta3, fluorogenic substrate, fluorescence; Q01970; AID 720704; inhibition, % at 12.2 µM; in the data active = inhibition above about 11%;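 note: 0% = median of compound wells on plate and 100% = full blocker control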
# PLC-gamma1 inh = PLC-gamma1 (human) inhibition, primary screen; purified PLC-gamma1, fluorogenic substrate, fluorescence; P19174; inhibition, % at 12.2 µM; 370,000 tested, 0.84% active; in the data active = inhibition above about 9.5%
# ADAM17 inh = ADAM17 inhibition, QFRET primary screen; P78536; recombinant ADAM17, EDANS/DABCYL FRET peptide cleavage; inhibition, % at 6.95 µM; 370,000 tested, 0.83% active;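 active = inhibition above the mean of compounds lying between control limits plus 3 SD, set per campaign, cut at about 8.5% in these data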;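 note: 0% = DMSO-only wells as the low control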
# sPLA2-III inh = Inhibits HGIII-sPLA2 liposome hydrolysis, primary screen | Q9NZ20 | QFRET BODIPY PC-A2 liposome hydrolysis, fluorescence | inhibition, % at 12.2 µM | 370,000 tested, 0.56% active | AID 743126;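 active = inhibition above mean plus 3 SD of compounds lying within the high and low control bounds, cut at about 19% in these data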;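 note: 0% = median of test compound wells and 100% = no enzyme DMSO wells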
# ADAM10 inh = inhibitors of human ADAM10; O14672; recombinant ADAM10, EDANS/DABCYL FRET peptide cleavage, 3 h; inhibition, % at 7 µM; 370,000 tested, 0.62% active; AID 720582;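 active = inhibition above a per-campaign cutoff equal to the mean of compounds falling between control-based bounds plus 3 SD, cut at about 20% in these data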;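 note: 0% = DMSO wells while the 100% control is not disclosed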
# Target sequence (O14672 214-748 limits assumed): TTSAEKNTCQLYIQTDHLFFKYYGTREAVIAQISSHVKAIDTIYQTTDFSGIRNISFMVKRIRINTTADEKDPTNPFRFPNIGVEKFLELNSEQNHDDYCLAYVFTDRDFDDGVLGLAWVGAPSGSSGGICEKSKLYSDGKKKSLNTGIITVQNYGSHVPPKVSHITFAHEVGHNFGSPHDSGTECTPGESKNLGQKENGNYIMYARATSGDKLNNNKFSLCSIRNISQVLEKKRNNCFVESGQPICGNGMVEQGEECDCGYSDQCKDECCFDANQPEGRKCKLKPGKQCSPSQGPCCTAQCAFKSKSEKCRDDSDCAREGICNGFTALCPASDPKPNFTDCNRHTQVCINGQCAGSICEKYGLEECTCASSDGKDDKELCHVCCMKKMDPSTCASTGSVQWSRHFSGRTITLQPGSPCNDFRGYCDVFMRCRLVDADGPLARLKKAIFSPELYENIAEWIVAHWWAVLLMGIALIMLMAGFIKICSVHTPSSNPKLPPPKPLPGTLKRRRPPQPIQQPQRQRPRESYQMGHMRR
# KLK7 zymogen act = activators of human kallikrein-7 zymogen; P49862; purified proKLK7, EDANS-DABCYL substrate fluorescence; 100% is mature enzyme control, 0% vehicle; activation, % at 7 µM; 370,000 tested, 0.9% active; AID 652039;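 active = activation above the mean of all tested compounds plus 3 SD, computed per campaign excluding outliers beyond control limits, cut at about 13% in these data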
# sPLA2 confirm = human GIII-sPLA2 inhibition, confirmation; 2,000 tested, 34% active; shares compounds with sPLA2-III inh; recombinant hGIII-sPLA2, BODIPY PC-A2 QFRET fluorescence; inhibition, % at 12.2 µM;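 active = mean inhibition across triplicates above the hit cutoff set in the earlier primary screen, cut at about 19% in these data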;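 note: 0% = enzyme with DMSO and 100% = DMSO wells lacking enzyme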
# 535nm interf = optically interferes with 535nm fluorescence in sPLA2 counter-screen. inhibition, % at 12.2 µM. BODIPY FL product fluorescence interference, QFRET. 2,000 tested, 8.5% active. shares compounds with sPLA2-III inh;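 active = average inhibition above the solvent-only control mean plus 3 SD, cut at about 6% in these data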;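 note: 0% = DMSO with substrate plus product and 100% = DMSO with substrate alone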
# BODIPY interf DR = counter-screen for HGIII-sPLA2 inhibitors: 535nm fluorescence interference, dose response; shares compounds with sPLA2-III inh; BODIPY FL product fluorescence interference, cell-free; IC50, µM; 240 tested, under 10 active; AID 743455;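 active = IC50 at or below 10 µM; inactive = IC50 above 10 µM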
# Starred values were filed as active, the others as inactive; i = inactive; . = not tested or not shown; ! = repeats disagree.
SMILES,PLCb3 inh,PLC-gamma1 inh,ADAM17 inh,sPLA2-III inh,ADAM10 inh,KLK7 zymogen act,sPLA2 confirm,535nm interf,others
Cc1ccc(NC(=O)NNC(=O)c2cc3ccccc3cc2O)cc1,-133,-90,-10,27*,-5,1,15,-4,
CCCCC(CC)Cn1c(N)c(C#N)c2nc3ccccc3nc21 (configuration not stated),-79,-79,-47,1,-155,-4,.,.,
O=C(Nc1ccc(-c2noc(-c3ccccc3F)n2)cc1)c1cccs1,-3,5,0,21*,-1,0,-6,-3,
O=C(CSc1cccc[n+]1[O-])Nc1cc2c(cc1Cl)C(=O)c1ccccc1C2=O,0,-4,-6,19*,-1,0,-8,6.5*,
COC(=O)[C@]12C[C@H](CC(=O)NCc3cccs3)C(=O)N(CCc3ccc(OC)c(OC)c3)C1=C[C@H](COCc1ccccc1)O[C@@H]2C,3,1,2,-9,7,1,.,.,
O=C(OCC#CCSc1nnc(-c2cccc3ccccc23)o1)c1ccccc1,-6,-4,-4,3,-81,.,.,.,
O=C(NNc1nc(-c2ccc(F)cc2)cs1)c1ccccc1,-160,-10,2,29*,14,-1,40*,8.1*,
O=C(CN(C(=O)c1ccc(Cl)cc1)C1CCCCC1)Nc1ccc(Cl)c([N+](=O)[O-])c1,5,2,-3,20*,-1,0,-7,-16,
C=CCN1C(=O)[C@@H](CC(=O)NCCC(C)C)[C@]2(C(=O)OC)CCCCC=C12,2,5,4,4,3,0,.,.,
CN(Cc1ccccc1)C(=O)c1c[nH]c2ccc(S(=O)(=O)N3CCOCC3)cc2c1=O,-29,-17,-99,20*,-310,-50,-4,-6,
Cc1ccc(-c2cc(-c3nnc4sc(COc5ccccc5)nn34)[nH]n2)cc1,-4,3,-4,3,-8,0,.,.,
COc1ccc(Br)cc1CN(C)C(C)C(=O)Nc1cc([N+](=O)[O-])ccc1OC (configuration not stated),-1,2,0,20*,7,0,8,-8,
COc1ccc(C)cc1NCc1ccc([N+](=O)[O-])cc1,-5,2,4,19*,8,0,15,-2,
NC(c1csc(NC(=O)Nc2ccccc2)n1)C1CCCCC1 (configuration not stated),0,4,0,22*,-13,0,8,-12,
Cc1nnc(C)n1N=Cc1ccc(O)cc1O,-14,-9,-7,-1,-23,-2,.,.,
Nc1ccc(S(=O)(=O)Nc2ccc(Cl)nn2)cc1,0,3,-3,22*,-8,0,2,-4,
FC(F)(F)c1cccc(N2CCN(C3CC4CCC3C4)CC2)c1 (configuration not stated),-2,-3,-9,20*,7,-1,15,-11,
CCCCNC(=S)N/N=C/c1cccc(OCC)c1O,-268,-185,-8,24*,-7,-5,28*,-5,BODIPY interf DR=>122
C[N+](C)(C)CCCCCC(=O)/C=N/O,8,1,-6,22*,1,0,4,-5,
O=S(=O)(c1ccc2c(c1)OCCO2)N1CCN(c2cccc(Cl)c2)CC1,5,2,8,-4,9,0,.,.,
O=c1c(-c2n[nH]c(=S)n2-c2ccccc2)cccn1Cc1cccc(Cl)c1,-15,-9,-6,22*,-21,2,22*,-1,
CCCCn1c(C(C)NC(=O)CCC)nc2ccccc21 (configuration not stated),7,0,0,1,4,0,.,.,
Clc1ccc(-c2csc(N3CCCCCC3)n2)cc1,8,-1,-10,23*,-17,-1,27*,6.7*,
CCOC(=O)NC(=O)C(=CNc1ccccc1OC)C(=O)NC(=O)OCC,-1,3,-1,21*,-3,-1,8,-1,
COc1ccc(OC)c(NC(=O)COC(=O)CCCN=C2NS(=O)(=O)c3ccccc32)c1,-1,0,8,20*,-10,-1,6,-13,
SMILES,PLCb3 inh,PLC-gamma1 inh,ADAM17 inh,sPLA2-III inh,ADAM10 inh,KLK7 zymogen act,sPLA2 confirm,535nm interf,others
Cc1ccc(Nc2n[nH]c(=S)s2)c(C)c1,-3,0,-2,20*,-9,0,30*,2,BODIPY interf DR=>122
Cc1cc(=O)[nH]c(SCC(=O)Nc2cccc(C)c2C)n1,0,0,-2,3,-3,0,.,.,
COC(=O)c1cc2c(c3c4cc(F)ccc4n(S(=O)(=O)c4cccc(C)c4)c13)C(=O)N(C)C2,-20,-14,-3,5,-8,-1,.,.,
O=[N+]([O-])c1cccc(/C=N/n2cnnc2)c1,-6,1,1,16,-6,0,.,.,
O=C(CN1c2ccccc2Sc2ccccc21)NNC(=S)Nc1ccc(Cl)cc1,-5,2,7,28*,15,0,7,18*,
O=C(Nc1cccnc1N1CCOCC1)c1cccs1,-8,3,-3,22*,2,0,0,-5,
N#Cc1ccc(C=NN2CCCCCC2)cc1,1,0,-5,21*,-5,0,23*,2,
Cc1ccc(S(=O)(=O)NC(=O)ON=Cc2ccc3c(c2)OCO3)cc1,2,-1,-4,-2,-5,0,.,.,
O=S(=O)(c1cccc(C(F)(F)F)c1)N1CCN(C(=S)NC2CC2)CC1,-5,1,-2,22*,0,0,17,-4,
Cc1ccc2oc(C(=O)Nc3nnc(C)s3)c(C)c2c1,1,0,-7,-3,-3,0,.,.,
O=C(NCc1ccccc1)[C@H]1CCCN1C(=O)[C@H]1CCCN1C(=O)c1ccc(Cl)cc1,-1,1,-3,22*,-14,0,4,-9,
O=C(C1CCC1)n1ccc2ccc(-c3ccc4ccn(Cc5ccccc5)c4c3)cc21,-7,-5,-1,0,0,-1,.,.,
CCOC(=O)c1csc(NC(=O)C2CCCN(S(=O)(=O)c3ccc(Br)s3)C2)n1 (configuration not stated),0,-1,5,-30,7,1,.,.,
CC(NC(=O)Cc1ccccc1[N+](=O)[O-])c1ccccc1 (configuration not stated),5,5,-3,23*,-5,0,-4,-4,
Cc1ccc(CN2CCCCC(NC(=O)c3ccc(N(C)C)cc3)C2=O)cc1 (configuration not stated),-6,-4,-3,0,-3,0,.,.,
